Our source for the max response, Potency and outcome values is PubChem BioAssay (NCATS).

Records with an inconclusive call do not appear. Calls of active or inactive are those of the source. Calls follow the shape of the dose curve; as a rule, active = well fitted inhibition curve with a large enough effect; inconclusive = small, poorly fitted or top-dose-only effect; inactive = flat fitted curve, though single readings scatter.
% is scaled to controls: 0 for no effect and ±100 for the full control effect; potency is read from the fitted curve at half-maximal effect.

The assay deals with KB-3-1. Kind of assay: Cytotoxic Profiling of Annotated Libraries Using Quantitative High-Throughput Screening (AID 1296008). Also: nearly all actives have a fitted effect of over 60% in size. The following applies: Five cell lines viability, CellTiter-Glo ATP luminescence, 48-72 h; max response: hits give low values. From the text: Cell-based phenotypic screening is a commonly used approach to discover biological pathways, novel drug targets, chemical probes and high-quality hit-to-lead molecules. Many hits identified from high-throughput screening campaign are ruled out through a series of follow-up potency, selectivity/specificity, and cytotoxicity assays. Prioritization of molecules with little or no cytotoxicity for a more in-depth downstream evaluation influence the future direction of projects, so cytotoxicity profiling of the screening libraries at early stage is essential for increasing the likelihood of candidate success. […] For the annotated library, we also examined the primary targets and mechanistic pathways regularly associated with cell death. To our knowledge, this is the first study to use high-throughput screening to profile large libraries for cytotoxicity assessment in both normal and cancer cell lines. In summary, the results generated here constitutes a valuable resource for the scientific community and provides insight on identifying cytotoxic compounds with particular mechanisms of action, and prioritizing compounds with suitable cytotoxicity profile for further evaluation.
A pintool (Kalypsys) was used to transfer 23 nL of compound solution to the 1536-well assay plates. After 48 or 72 hr incubation at 37 degree Celsius, 5% CO2 and 95% humidity, 2.5 uL of CellTiter-Glo (Promega) was dispensed into each well using a dispenser (Aspect Automation, St. Paul, MN) with solenoid valves (Lee Valves, Westbrook CT). Plates were left at room temperature for 10 min before imaging the ATP-coupled luminescence using a ViewLux microplate imager (PerkinElmer, Waltham, MA).
On to `CC(C)(Oc1ccc(CCNC(=O)c2ccc(Cl)cc2)cc1)C(=O)O`, for which the max response was 2.41% (inactive).

On to `CCN(Cc1ccncc1)C(=O)C(CO)c1ccccc1` (stereo not given), for which the max response was 6.96% (inactive).

For `O=C(O)CN(CCOCCOCCN(CC(=O)O)CC(=O)O)CC(=O)O`, the max response is 5.76% (inactive).

Take `CC(C)(C)c1ccc(C(=O)CCCN2CCC(OC(c3ccccc3)c3ccccc3)CC2)cc1`: the max response was -0.417% (inactive).

Take `Cc1ccc(/C(=C\CN2CCCC2)c2ccccn2)cc1`: the max response is 18.1% (inactive).

Regarding `COc1ccc(CN(CCN(C)C)c2ccccn2)cc1`, the max response was -13% (inactive).

For `CCN1CCC[C@H]1CNC(=O)c1c(O)c(Cl)cc(Cl)c1OC`, the max response was -13.7% (inactive).

`CC(=O)OC(C)C[N+](C)(C)C` (stereo not given): the max response was 6% (inactive).

For `CC(=O)OCC1=C(C(=O)O)N2C(=O)[C@@H](NC(=O)Cc3cccs3)[C@H]2SC1`, the max response was 1.19% (inactive).

For `COC(=O)C1=C(C)NC(C)=C(C(=O)OCCN(C)Cc2ccccc2)C1c1cccc([N+](=O)[O-])c1` (stereo not given), the max response was -10.4% (inactive).

With `CC(=O)[C@@]1(O)CC[C@H]2[C@@H]3CCC4=CC(=O)CC[C@]4(C)[C@H]3CC[C@@]21C`, the max response was -5.68% (inactive).

As for `NC1=NCC2c3ccccc3Cc3ccccc3N12` (stereo not given), the max response was -4.43% (inactive).

`CN(C)CCOC(=O)COc1ccc(Cl)cc1`: the max response is -1.09% (inactive).

Take `CCc1c(C)[nH]c2c1C(=O)C(CN1CCOCC1)CC2` (stereo not given): the max response was -8.21% (inactive).

Regarding `C[C@H](CS)C(=O)N1CCC[C@H]1C(=O)O`, the max response was 0.626% (inactive).

With `Cc1nnc(SCC2=C(C(=O)O)N3C(=O)[C@@H](NC(=O)Cn4cnnn4)[C@H]3SC2)s1`, the max response was 4.46% (inactive).

On to `CN=C(NC#N)NCCSCc1nc[nH]c1C`, for which the max response was -9.62% (inactive).

With `COC(=O)[C@@H](N)Cc1ccc(O)c(O)c1`, the max response was -3.59% (inactive).

For the molecule `CC(=O)[C@]1(O)Cc2c(O)c3c(c(O)c2[C@@H](O[C@H]2C[C@H](N)[C@H](O)[C@H](C)O2)C1)C(=O)c1ccccc1C3=O`, the Potency was 4.61 µM (active).

As to `Cc1ccc(=O)n(-c2ccccc2)c1`, the max response was 4.11% (inactive).

Take `FC(F)(F)c1ccccc1-n1ccnc1`: the max response was 22% (inactive).

Turning to `O=C1CC2(CCCC2)CC(=O)N1CCCCN1CCN(c2ncccn2)CC1`, the max response was -1.42% (inactive).

Turning to `CCCCCN(CCCCC)C(=O)C(CCC(=O)O)NC(=O)c1ccc(Cl)c(Cl)c1` (stereo not given), the max response was -8.56% (inactive).

Turning to `O=C(O)CCCCCCCC(=O)O`, the max response is -3.68% (inactive).

Regarding `Cc1cc(C)c(/C=C2\C(=O)Nc3ccccc32)[nH]1`, the max response was -3.51% (inactive).

With `CN1C(=O)CC[C@H]1c1cccnc1`, the max response was 0.0726% (inactive).

With `COc1cc(Cc2cnc(N)nc2N)cc(OC)c1OC`, the max response was 8.08% (inactive).

For `NC(=Nc1ccccc1)Nc1ccccc1`, the max response is -0.105% (inactive).

With `COCCOC(=O)C1=C(C)NC(C)=C(C(=O)OC(C)C)C1c1cccc([N+](=O)[O-])c1` (stereo not given), the max response was 2.4% (inactive).

As to `CCOC(=O)c1cnc2c(cnn2CC)c1NN=C(C)C`, the max response is 7.56% (inactive).

For `C[C@@H](O)[C@H]1C(=O)N2C(C(=O)O)=C(SCCN=CN)C[C@H]12`, the max response is -8.98% (inactive).

As for `Nc1c2c(nc3ccccc13)CCCC2O` (stereo not given), the max response is -6.2% (inactive).

With `COc1ccc2c(c1OC)C(=O)O[C@@H]2[C@H]1c2c(cc3c(c2OC)OCO3)CCN1C`, the max response was -12.5% (inactive).

`C[C@]12CC[C@@H]3c4ccc(O)cc4C[C@@H](CCCCCCCCCS(=O)CCCC(F)(F)C(F)(F)F)[C@H]3[C@@H]1CC[C@@H]2O` (stereo not given in full): the max response was 3.54% (inactive).

With `OCCN1CCN(CCCN2c3ccccc3C=Cc3ccccc32)CC1`, the max response was -12.9% (inactive).

In the case of `Nc1nc(N)c2nc(-c3ccccc3)c(N)nc2n1`, the max response was -2.1% (inactive).

Consider `NC(N)=NC(=O)Cc1c(Cl)cccc1Cl`, for which the max response is 6.63% (inactive).

With `CCCN1C[C@H](CSC)C[C@@H]2c3cccc4[nH]cc(c34)C[C@H]21`, the max response is 9.69% (inactive) and the molecule was classed as inactive.

With `CCCN(CCC)C(=O)C(CCC(=O)O)NC(=O)c1ccccc1` (stereo not given), the max response is 20.1% (inactive).
